Laboratory results: the supplement of paper PMC10338343
± gives the standard deviation. The full ranking holds about 8,200 sequences; the median of “pre-steady-state target cleavage rate” is about 0.024, and the highest 2% start at about 1.3. The list comes from a sample in which the highest values are over-represented; it also holds similar and randomly drawn sequences.

System: MIWI (PIWIL1) piRISC loaded with L1MC piRNA (30 nt)
Assay: pre-steady-state target cleavage rate (min^-1); MIWI and MILI are mouse PIWI proteins and EfPiwi is from a freshwater sponge; tags in brackets are library labels; higher = faster piRNA-guided slicing of the target
Details: guide: L1MC piRNA 5'p-UAACUAAAUACUAUGCAAGCUGUAGGUCCU
Procedure, shortened: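 Using HEPES–potassium acetate buffer at 33 °C, 1 nM active affinity-purified piRISC with a single synthetic guide was mixed with 0.1 nM transcribed, DNA-blocked target RNA library for 0–8 or 0–960 min, with or without 500 nM GTSF1 partner protein. Uncleaved targets were sequenced and normalised to depth and to weakly complementary targets, and three trials were pooled with k3 capped at 0.0001 min^-1. A burst-and-steady-state fit gave the pre-steady-state cleavage rate.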

[1] = auxiliary factor: 500 nM mouse GTSF1
[2] = auxiliary factor: none (no GTSF1)

Row | Sequence | pre-steady-state target cleavage rate [1] | pre-steady-state target cleavage rate [2]
1 | UCCACCUCAGCUUGCAUAGUAUUUAGUUA | 0.878 ± 0.07 | 0.0436 ± 0.0088
2 | AGGUGCUACAGCUUGCAUAGUAUUUAGUUA | 1.23 ± 0.064 | 0.0832 ± 0.016
3 | UCGACGUACAGCUUGGAUAGUAUUUAGUUA | 1.24 ± 0.042 | 0.0503 ± 0.0083
4 | AGGACUCUACAGCUUGCAUAGUAUUUAGUUA | 1.28 ± 0.069 | 0.0617 ± 0.011
5 | UCGACCUACAGCUGUGCAUAGUAUUUAGUUA | 1.42 ± 0.073 | 0.0386 ± 0.0081
6 | UCCUGGAUCAGCUAUGCAUAGUAUUUAGUUA | 1.04 ± 0.073 | 0.0161 ± 0.0043
7 | UGGAGGAACAGCUUGCAUAGUAUUUAGUAA | 0.754 ± 0.05 | 0.0519 ± 0.012
8 | ACGACCUACAGCUUGGAUAGUAUUUAGUUA | 1.68 ± 0.067 | 0.0728 ± 0.011
9 | AGGACCUACAGCAUCCAUAGUAUUUAGUUA | 0.319 ± 0.053 | 
10 | AGGACCUACAGCUUGCAUAGUAUUUAGUGA | 1.01 ± 0.085 | 0.0934 ± 0.018
11 | UCCUGGAACAGCUGCAUAGUAUUUAGUUA | 0.767 ± 0.044 | 0.00757 ± 0.0034
12 | UGGACUUACAGCUUGCAUAGUAUUUAGUUA | 1.45 ± 0.063 | 0.081 ± 0.013
13 | UGGACCUACAGCUUGCAUAGUAUAUUAGUUA | 1.33 ± 0.079 | 0.0409 ± 0.0089
14 | UCCACCUACAGCUUGCAUAGUAUCUUAGUUA | 0.709 ± 0.057 | 0.0225 ± 0.005
15 | UCCACCUACAGCUUGCAUAGUAAAAAGAAA | 0.102 ± 0.028 | 
16 | UCCACCUACUCGUUGCAUAGUAUUUAGUAA | 0.406 ± 0.031 | 0.00745 ± 0.0019
17 | UGGAGCUACACCUUGCAUAGUAUUUAGUUA | 1.12 ± 0.051 | 0.0597 ± 0.0097
18 | UCCUGCUACAGCAUGGAUAGUAUUUAGUUA | 1.13 ± 0.15 | 0.015 ± 0.0025
19 | AGGAGCUACAGCAUGCAUAGUAUUUAGUUA | 1.37 ± 0.058 | 0.0574 ± 0.01
20 | UCCACCUACAGCUUACAUAGUAUUUAGUUA | 0.753 ± 0.034 | 0.0222 ± 0.0039
21 | UGGACCGACAGCUUGCAUAGUAUUUAGUUA | 1.45 ± 0.076 | 0.0713 ± 0.013

Row | Sequence | pre-steady-state target cleavage rate [1] | pre-steady-state target cleavage rate [2]
22 | UCCUGGAUGAGCUUGCAUAGUUUUUUGUUA | 0.0806 ± 0.014 | 0.0177 ± 0.0048
23 | AGGACGUACAGCUUGCUUAGUAUUUAGUUA | 1.31 ± 0.055 | 0.0487 ± 0.0095
24 | UCCUGCCUACAGCUUGCAUAGUAUUUAGUUA | 1.33 ± 0.091 | 0.0623 ± 0.014
25 | UCCACCUACGGCUUGCAUAGUAUUUAGUUA | 0.921 ± 0.074 | 0.0494 ± 0.01
26 | UCCUGGAUGUCGAUGCAUAGUAUUUAGUUA [g2:g17:cont:t1A] | 0.0169 ± 0.005 | 
27 | UCCAGCUACAGCUUGCAUAGUAUUUAGUUA | 0.682 ± 0.042 | 0.0438 ± 0.0056
28 | UCCUGGAUGUCGAACCAUAGAAUAUAGUUA |  | < 0.0001
29 | AGGACCAACAGCUUGCAUAGUAUUUAGUUA | 1.4 ± 0.05 | 0.122 ± 0.021
30 | UCCUGGAUGUCCUUGCAUAGUAUAUUAGUUA | 0.025 ± 0.0089 | 
31 | UGGACCUACAGCUGCAUAGUAUUUAGUUA | 1.37 ± 0.11 | 0.00982 ± 0.0031
32 | UCCUCCUACAGCAUGCAUAGUAUUUAGAAA | 0.485 ± 0.066 | 
33 | AGGACCUUCAGCUUGCAUAGUAUUUAGUAA | 1.07 ± 0.079 | 0.0632 ± 0.012
34 | AGGAGCUACAGCUUGCAUAGUAUUAAGUUA | 0.783 ± 0.065 | 0.0457 ± 0.0092
35 | AGGACCUACAGGAUGCAUAGUAUUUAGUUA | 1.06 ± 0.092 | 0.023 ± 0.0047
36 | UCCUGGAUGUCGAUGCUUAGUAUUUUGUUA | < 0.0001 | 
37 | AGGACGUACAGCUUGCAAAGUAUUUAGUUA | 1.11 ± 0.057 | 0.0396 ± 0.0083
38 | UCCUGGAAGAGCUUGCUUAGUAUUUAGUUA | 0.761 ± 0.051 | 0.0227 ± 0.0089
39 | UCCAACUACAGCUUGCAUAGUAUUUAGUUA | 0.646 ± 0.038 | 0.0478 ± 0.0076
40 | UCCUGGAUGUCGAACCAUACUAAUUAGUUA |  | < 0.0001
41 | UGGACCUACAGCUUGCAUAGUAUAAACAAA | 0.14 ± 0.028 | 
42 | AGGACCUAGAGCUUGCAUAGUAUUUUCAAA | 0.0396 ± 0.013 | 

Row | Sequence | pre-steady-state target cleavage rate [1] | pre-steady-state target cleavage rate [2]
43 | UCCUGCUAGAGCUUGCAUACUAUUUAGUUA | 0.248 ± 0.03 | 0.0221 ± 0.0058
44 | UCGACCUACAGCUUGCAUAGUAUAUUAGUUA | 1.25 ± 0.049 | 0.0248 ± 0.0063
45 | AGGACCUACAGCUUGCAUAGUAAAAAGUUA | 0.489 ± 0.058 | 0.00574 ± 0.0034
46 | AGGACCGUACAGCUUGCAUAGUAUUUAGUUA | 1.16 ± 0.061 | 0.0943 ± 0.019
47 | AGGACCUACACCUUGGAUAGUAUUUAGUUA | 0.817 ± 0.061 | 0.0497 ± 0.0086
48 | UCCUGCUACAGCUUGCAUAGUAUUUUGUAA | 0.274 ± 0.043 | 0.009 ± 0.0031
49 | UCGACCUACAGCUUCAUAGUAUUUAGUUA | 1.14 ± 0.042 | 0.0128 ± 0.0025
50 | UCCUGCUACAGCUUGGUUAGUAUUUUCAAA | 0.00524 ± 0.0039 | 
51 | UCCUCCAUCAGCUUGCAUAGUAUUUAGUUA | 0.739 ± 0.027 | 0.0679 ± 0.013
52 | UCCUGGAUGUGCUUGCUUAGUAUUUAGUAA | 0.0383 ± 0.008 | 0.0104 ± 0.0033
53 | UGGACCUACUAGCUUGCAUAGUAUUUAGUUA | 0.63 ± 0.036 | 0.0509 ± 0.01
54 | UCCUGGAUCAGCUUGCAUACUAUUAAGUUA | 0.101 ± 0.015 | 0.00664 ± 0.0024
55 | UCCUGCUACAGCUUGCAUGGUAUUUAGUUA | 1.2 ± 0.1 | 0.0413 ± 0.0095
56 | UGGACCUACAGCUUGCAUAGUAUUUAGUGA | 1.12 ± 0.064 | 0.0575 ± 0.011
57 | UCCUGGAUCAGCUUGCAUAGUAUUUAGCUA | 0.0164 ± 0.0052 | 0.00651 ± 0.0022
58 | UCGACCUACAGCUUGGUUAGUAUUUAGUUA | 1.42 ± 0.058 | 0.00908 ± 0.0026
59 | UCGCACCUACAGCUUGCAUAGUAUUUAGUUA | 1.06 ± 0.13 | 0.0648 ± 0.015
60 | UGGACCUAUCAGCUUGCAUAGUAUUUAGUUA | 1.48 ± 0.086 | 0.074 ± 0.016
61 | UCCUGGAACAGCUUGCAUAAUAUUUAGUUA | 0.559 ± 0.045 | 0.0418 ± 0.0079
